Measurements: PubChem BioAssay AID686949 (The Scripps Research Institute Molecular Screening Center, 2013)
About 2,200 (69%) of roughly 3,200 compounds were called active.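 Rule for the calls: active = activation, as change over the incubation, above the mean of all tested compounds plus 3 SD (cut at about 13% in these data); inactive = the rest.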 So high a share suggests a set chosen from earlier hits. The list is a sample of the results.

Target: Kallikrein-7 (Homo sapiens) (UniProt P49862)
Assay: proKLK7 zymogen activators, confirmation, biochemical, fluorescence intensity, triplicate (AID 686949)
Settings: purified proKLK7, EDANS-DABCYL substrate fluorescence; at 7 µM; hits give high values

Sequence of Kallikrein-7 (Homo sapiens) (P49862 whole entry, looked up): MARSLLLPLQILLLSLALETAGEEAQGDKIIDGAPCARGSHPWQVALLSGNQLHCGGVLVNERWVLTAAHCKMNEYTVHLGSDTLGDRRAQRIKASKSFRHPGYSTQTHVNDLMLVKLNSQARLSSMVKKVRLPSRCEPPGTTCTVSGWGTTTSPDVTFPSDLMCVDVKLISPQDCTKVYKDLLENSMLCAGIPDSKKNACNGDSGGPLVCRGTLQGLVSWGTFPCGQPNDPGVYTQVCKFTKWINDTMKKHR

**Q.** With CCOc1ccc(-c2cc(C)[n+](CCN(CC)CC)c(-c3ccc(OCC)cc3)c2)cc1 as the compound, how does the activation read?
**A.** The activation was 19.2% (active).

**Q.** For COc1cccc(-c2nc3ccc(N4CCN(C)CC4)cc3[nH]2)c1, which activation is on record?
**A.** The activation was 64% (active).

**Q.** Which activation does the source give for CCOC(=O)c1c(N)n(CCN2CCOCC2)c2nc3ccccc3nc12 here?
**A.** The activation was 27.8% (active).

**Q.** How did the activation turn out when Cc1nc2ccc(N3CCN(C)CC3)cc2nc1C was run?
**A.** Its activation is 16.1% (active).
